Activity change, negative = inhibition, outcome and Potency data for 18 compounds are collected here from PubChem BioAssay (NCATS).

A number with no mark means an inactive call. Results filed as inconclusive are left out. Calls of active or inactive are those of the source. Unless noted, the call rests on the fitted dose curve; in most records, active means well fitted curve in either direction with a large enough effect (not every such curve was filed as active); inconclusive means small, poorly fitted or top-dose-only effect, or another doubt; inactive means flat fitted curve, though single readings scatter. Where only a bound is given, the exact number is not on record here.

Test [1] in a line: AP1 Signaling Pathway (AID 357).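 Further: ME-180 reporter cells stimulated with EGF at its EC50 level; on the % scale 0 is the no-effect control and ±100 the full control effect.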 To be noted: ME-180 (cervical carcinoma) AP-1-bla reporter, EGF-induced, beta-lactamase ratio, 5 h; at 17.2 µM (top of the series) unless noted. In short, it runs like this:
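Cells are seeded overnight, exposed to compound titrations and an EC50 level of EGF for 5 hours at 37 °C, then loaded with CCF4 dye for 2.5 hours. Beta-lactamase activity under the AP-1 element is read as a blue/green ratio.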

A short description of test [2]: NFAT Signaling Pathway (AID 444).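 Further: carbachol stimulus at about its EC50 of 1 µM final; on the % scale 0 is the no-effect control and ±100 the full control effect.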 To be noted: Jurkat NFAT-bla M1, carbachol, beta-lactamase ratio, 5 h; at 17.2 µM (top of the series) unless noted. Put shortly:
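Jurkat cells with NFAT-driven β-lactamase reporter and co-expressed M1 receptor, stimulated with carbachol (final 1 uM, ~EC50), compound titration, 5 h at 37 °C. CCF4 loaded 1 h at RT; 460/530 nm ratio gave %activity and AC50.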

The nature of test [3]: Stat Signaling Pathway (AID 446).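 Further: ME-180 cervical cancer cells given 40 pM IL-6 alongside compound; SIE-controlled beta-lactamase reporter measured as 460/530 nm FRET emission ratio; on the % scale 0 is the no-effect control and ±100 the full control effect.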 In short, it runs like this:
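Normalization used AC90 stimulation (300 pM IL-6) and AC90 inhibition (125 nM pan-JAK inhibitor at 40 pM IL-6). The underlying signal is SIE-driven beta-lactamase in ME-180 cells after 5 h IL-6 exposure with compound.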

Test [4] has as its target Glucocorticoid receptor (Homo sapiens) (UniProt P04150). Kind of test: GR-GFP Redistribution (AID 450;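 active means compounds whose dose series gives a full or clear partial fitted curve of increased nuclear translocation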; further: potency means the concentration at half of the fitted maximal effect). To be noted: U2OS GR-GFP nuclear translocation, laser cytometry, 2 h.
For test [5] the target is unchanged. Kind of test: GR-EFC Redistribution (AID 451; calls by dose curve; further: potency means the concentration at half of the fitted maximal effect). To be noted: CHO-K1 GR-EFC translocation, beta-gal luminescence, 2 h. Put shortly:
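CHO-K1 cells expressing nuclear EA and GR-ED fragments of b-gal; compounds titrated up to 46 uM final, 2 h at 37 C. GR nuclear translocation read as complemented b-gal luminescence after 1 h RT detection.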

In test [6] the target is Mitogen-activated protein kinase 10 (Mus musculus) (UniProt Q61831). Briefly: JNK3 AlphaScreen Assay (AID 530).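 Further: kinase came from lysate of stimulated human HepG2 cells; signal reports phosphorylation of biotinylated GST-cJun 1-79 at Ser73 with 10 µM ATP; on the % scale 0 is the no-effect control and ±100 the full control effect.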 Put shortly:
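Activity was read by AlphaScreen after JNK3-containing HepG2 lysate (cytokine pre-activated) phosphorylated biotinylated GST-cJun with 10 uM ATP at room temperature. Phospho-Ser73 cJun antibody with Protein-A acceptor beads provided detection.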

Test [7] addresses 3',5'-cyclic-AMP phosphodiesterase 4B (Homo sapiens) (UniProt Q07343). Kind of test: qHTS Assay for Inhibitors of PDE-IV (AID 607; active means well fitted activation curve with a large enough effect in the main read-out, with a control signal flat, not every such curve was filed as active; further: % of control where 0% means no effect). Put shortly:
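HEK293 ACTOne cells with CNG channel (1000/well), endogenous PDE4; membrane potential dye, compounds up to 22.9 uM final. Fluorescence Ex 535/Em 590; RO 20-1724 (100 uM final) as reference.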
In general terms: Quantitative high-throughput screening tests each substance at several concentrations.

The target of test [8] is Ubiquitin carboxyl-terminal hydrolase 1 (Homo sapiens) (UniProt O94782). Briefly: Inhibitors of USP1/UAF1: Pilot qHTS (AID 504865; active means well fitted inhibition curve with a large enough effect;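 further: rhodamine fluorescence freed from ubiquitin-rhodamine substrate followed over time; top concentration of the series differs between compounds; on the % scale 0 is the no-effect control and ±100 the full control effect; nearly all actives have a fitted effect of over 35% in size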). Put shortly: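 Kinetic fluorescence assay: 1nM USP1/UAF1, 15 min compound preincubation, then 150nM Ub-Rho; 480/540 nm.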
Chain of Ubiquitin carboxyl-terminal hydrolase 1 (Homo sapiens) (O94782 whole entry, looked up): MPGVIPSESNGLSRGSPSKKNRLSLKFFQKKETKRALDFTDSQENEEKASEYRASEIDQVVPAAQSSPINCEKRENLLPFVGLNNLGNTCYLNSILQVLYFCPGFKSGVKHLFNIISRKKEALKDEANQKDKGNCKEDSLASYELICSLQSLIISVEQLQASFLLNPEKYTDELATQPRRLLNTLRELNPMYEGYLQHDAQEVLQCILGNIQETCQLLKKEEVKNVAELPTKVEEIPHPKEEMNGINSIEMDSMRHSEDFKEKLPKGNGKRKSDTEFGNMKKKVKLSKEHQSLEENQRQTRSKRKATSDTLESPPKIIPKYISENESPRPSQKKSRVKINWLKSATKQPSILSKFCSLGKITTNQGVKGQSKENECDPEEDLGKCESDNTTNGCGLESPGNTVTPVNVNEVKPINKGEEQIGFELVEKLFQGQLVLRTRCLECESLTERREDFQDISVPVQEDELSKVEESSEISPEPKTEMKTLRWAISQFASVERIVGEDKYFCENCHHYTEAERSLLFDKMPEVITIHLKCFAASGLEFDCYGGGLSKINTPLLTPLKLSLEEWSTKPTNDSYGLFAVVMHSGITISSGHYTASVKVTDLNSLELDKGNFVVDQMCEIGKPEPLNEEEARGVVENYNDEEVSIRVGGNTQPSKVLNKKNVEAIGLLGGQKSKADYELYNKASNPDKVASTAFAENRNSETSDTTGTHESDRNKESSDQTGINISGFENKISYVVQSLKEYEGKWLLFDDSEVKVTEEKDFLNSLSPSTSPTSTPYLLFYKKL

Chain of Glucocorticoid receptor (Homo sapiens) (P04150 whole entry, looked up): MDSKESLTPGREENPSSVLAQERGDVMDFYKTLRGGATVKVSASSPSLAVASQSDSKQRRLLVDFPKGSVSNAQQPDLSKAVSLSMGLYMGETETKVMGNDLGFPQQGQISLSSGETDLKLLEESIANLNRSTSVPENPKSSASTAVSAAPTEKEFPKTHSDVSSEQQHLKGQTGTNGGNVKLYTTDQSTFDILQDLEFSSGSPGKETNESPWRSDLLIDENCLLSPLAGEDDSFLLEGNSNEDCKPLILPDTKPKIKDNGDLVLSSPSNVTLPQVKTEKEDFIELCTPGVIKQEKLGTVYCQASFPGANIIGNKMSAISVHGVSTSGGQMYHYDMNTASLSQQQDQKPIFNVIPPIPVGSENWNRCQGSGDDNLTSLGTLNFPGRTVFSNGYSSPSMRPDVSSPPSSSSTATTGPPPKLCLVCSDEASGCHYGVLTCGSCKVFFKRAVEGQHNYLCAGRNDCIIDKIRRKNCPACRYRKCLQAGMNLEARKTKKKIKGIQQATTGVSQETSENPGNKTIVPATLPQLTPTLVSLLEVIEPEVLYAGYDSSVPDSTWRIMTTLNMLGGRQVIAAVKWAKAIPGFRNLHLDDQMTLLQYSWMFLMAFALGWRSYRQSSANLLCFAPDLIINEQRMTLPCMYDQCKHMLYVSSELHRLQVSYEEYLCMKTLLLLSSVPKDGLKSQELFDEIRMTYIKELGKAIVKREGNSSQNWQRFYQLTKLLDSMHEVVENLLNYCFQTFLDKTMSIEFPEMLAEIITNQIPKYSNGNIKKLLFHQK
Chain of 3',5'-cyclic-AMP phosphodiesterase 4B (Homo sapiens) (Q07343 whole entry, looked up): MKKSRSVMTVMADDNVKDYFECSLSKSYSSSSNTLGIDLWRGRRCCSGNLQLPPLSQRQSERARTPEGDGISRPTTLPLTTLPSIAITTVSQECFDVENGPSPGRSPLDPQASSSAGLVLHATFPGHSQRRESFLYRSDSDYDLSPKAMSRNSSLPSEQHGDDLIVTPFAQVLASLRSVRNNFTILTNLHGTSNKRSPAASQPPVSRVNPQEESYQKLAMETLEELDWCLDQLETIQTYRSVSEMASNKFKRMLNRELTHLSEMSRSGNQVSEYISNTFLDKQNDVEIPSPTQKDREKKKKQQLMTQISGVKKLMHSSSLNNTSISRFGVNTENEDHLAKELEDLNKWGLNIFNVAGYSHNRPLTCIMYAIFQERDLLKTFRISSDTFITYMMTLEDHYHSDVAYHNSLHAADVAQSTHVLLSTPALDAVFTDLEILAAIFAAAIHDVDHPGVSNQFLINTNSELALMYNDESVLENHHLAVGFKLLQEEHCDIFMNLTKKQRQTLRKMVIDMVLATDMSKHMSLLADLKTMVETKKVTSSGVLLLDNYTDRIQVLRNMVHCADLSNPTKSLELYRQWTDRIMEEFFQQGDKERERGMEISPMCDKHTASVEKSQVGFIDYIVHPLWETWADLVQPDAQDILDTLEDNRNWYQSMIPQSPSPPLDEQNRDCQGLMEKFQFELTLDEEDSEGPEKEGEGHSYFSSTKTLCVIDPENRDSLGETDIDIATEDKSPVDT

Regarding `CC1(C)NCCN2C(=O)CSC21` (centres undefined), the activity change, negative = inhibition in test [1] is 17.6%; in test [2], 0.762%. Further, the compound was classed as inactive in test [3]. Besides, the Potency in test [4] was greater than 20.6 µM.
`COc1cccc(-n2c(C)nc3ccccc3c2=O)c1`: the activity change, negative = inhibition in test [1] is 10.2%; in test [2] it was 3.48%. Also, in test [3], the compound was classed as inactive. Further, the Potency in test [4] was greater than 20.6 µM.
On to `COC(=O)C(c1ccccc1)N1CCCCCC1` (centres undefined), for which the activity change, negative = inhibition was 17.9% in test [1] and -19.7% in test [2]. For the same compound, the compound was classed as inactive in test [3]. Besides, the Potency in test [4] was greater than 20.6 µM.
On to `CCCN(CC#CCO)CCC`, for which the activity change, negative = inhibition in test [1] is -3.1%; in test [2] it was 3.75%. The compound was called inactive in test [3]. Also, the Potency in test [4] was greater than 20.6 µM.
Taken in the same sequence, the figures for `CCOc1ccc(Cc2c(O)[nH]c(=O)[nH]c2=O)cc1` were -3.54%, 3.49%, “inactive” and greater than 20.6 µM.
Take `COC(=O)C(O)(c1c[nH]c2ccccc12)C(F)(F)F` (centres undefined): the activity change, negative = inhibition is -14.1% in test [1] and -8.45% in test [2]. For the same compound, in test [3], the compound was classed as inactive. Further, the Potency in test [4] was greater than 20.6 µM.
As to `COc1ccc2c(c1)c(C(=O)O)c(C)n2CC(C)C`, the activity change, negative = inhibition in test [1] is 12.3%; in test [2], 1.61%. Also, the call in test [3] was inactive. Moreover, the Potency in test [4] is greater than 20.6 µM.
For `CCOc1ccc(-n2c(O)c(C=NCCN3CCNCC3)c(=O)[nH]c2=O)cc1`, the activity change, negative = inhibition in test [1] was 9.57%; in test [2], 0.77%. For the same compound, in test [3], the result was inactive. Moreover, in test [4], the Potency was greater than 20.6 µM.
As to `CN(C)CCOC(=O)c1cn(Cc2ccccc2)c2ccccc12`, the values for the activity change, negative = inhibition in test [1] and in test [2] were 16% and -13.6%, respectively. For the same compound, the compound was classed as inactive in test [3]. Moreover, in test [4], the Potency is greater than 20.6 µM.
Consider `Cc1ccc2c(c1)[C@@H]1CN(C)CC[C@@H]1N2C(=O)Nc1cccc(C(F)(F)F)c1`, for which the activity change, negative = inhibition in test [1] is 28.8%; in test [2], -12.5%. In test [3], the call was inactive. For the same compound, the Potency in test [4] is greater than 20.6 µM.
Take `CCCCSP1(=S)NCCCN1`: the activity change, negative = inhibition is -7.63% in test [1] and -2.25% in test [2]. Also, in test [3], the call was inactive. Besides, the Potency in test [4] was greater than 20.6 µM.
Taken in the same sequence, the figures for `CC(=O)C1(c2ccccc2)CCNCC1` were 6.36%, -17.3%, “inactive” and greater than 20.6 µM.
With `CCn1c(O)c(C(=O)CC2NCCc3ccccc32)c(=O)n(CC)c1=S` (centres undefined), the activity change, negative = inhibition in test [1] was 5.38%; in test [2], 22.3%. Also, the compound was called inactive in test [3]. In addition, in test [4], the Potency is greater than 20.6 µM.
As to `NCC1(c2ccc3c(c2)OCCO3)CCCC1`, the activity change, negative = inhibition in test [1] was 3.9%; in test [2], -11.3%. In test [3], the compound was called inactive. The Potency in test [4] is greater than 20.6 µM.
In the case of `COc1ccc(C2SCC(=O)Nc3c2c(=O)[nH]n3C2CCCCC2)cc1` (centres undefined), the activity change, negative = inhibition is -14.7% in test [1] and 0.11% in test [2]. In addition, the call in test [3] was inactive. For the same compound, the Potency in test [4] was greater than 20.6 µM.
Consider `CN1C[C@@H](CNC(=O)OCc2ccccc2)C[C@H]2c3cccc4c3c(cn4C)C[C@@H]21`, for which the activity change, negative = inhibition is 29.6% [at 38 µM] in test [1] and 0.446% [at 38 µM] in test [2]. Besides, the call in test [3] and in test [6] was inactive. The Potency in test [4] and in test [5] was greater than 46 µM in each case.
As for `CCOC(=O)[C@@]1(C#N)[C@@H]2C=CC(C(N)=O)=CN2[C@@H](C(N)=O)[C@@H]1c1cccc(Cl)c1`, the activity change, negative = inhibition in test [1] is -3.06%. The outcome in test [3] was inactive. In addition, the Potency in test [4] was greater than 20.6 µM.
As for `C[C@H]1C[C@@H](C)C(=O)[C@@H]([C@H](O)CC2CC(=O)NC(=O)C2)C1`, the figures for the activity change, negative = inhibition in test [1] and in test [2] were -97.3% (active) and -119% (active), respectively. Moreover, the result in test [6] and in test [7] was inactive. Also, in test [8], the Potency result was “inactive”.
